Data from the antibiotic and cytotoxicity screens of Wong et al. (2023).
The campaign covered roughly 39,000 compounds. About 3,300 (8.5%) were called active. Many of the other results were omitted from the sample, so actives are more common in it than they were.

Test system: HepG2
Assay: cytotoxicity call (relative viability < 0.9)
Settings: 10 µM

SMILES	cytotoxicity call
C[C@@H]1CN([C@@H](C)CO)C(=O)c2cccc(NC(=O)Nc3ccc(F)cc3)c2O[C@H]1CN(C)Cc1ccc(Cl)c(Cl)c1	active
C[C@@H]1CN([C@@H](C)CO)C(=O)c2cccc(NC(=O)Nc3ccc(C(F)(F)F)cc3)c2O[C@H]1CN(C)C(=O)Nc1ccc(C(F)(F)F)cc1	inactive
CCS(=O)(=O)NCc1nccc(N(C)C)n1	inactive
C[C@@H]1CCCCO[C@H](CN(C)C(=O)Nc2ccc(C(F)(F)F)cc2)[C@H](C)CN([C@@H](C)CO)C(=O)c2cc(NS(=O)(=O)c3ccccc3)ccc2O1	active
COc1cccc(S(=O)(=O)N(C)C[C@H]2Oc3cc(C4=CCCC4)ccc3S(=O)(=O)N([C@@H](C)CO)C[C@@H]2C)c1	inactive
C[C@H](CO)N1C[C@H](C)[C@H](CN(C)C(=O)Nc2ccc(C(F)(F)F)cc2)Oc2c(NC(=O)Nc3ccccc3)cccc2C1=O	inactive
Cc1noc(C)c1S(=O)(=O)Nc1ccc2c(c1)C(=O)N([C@H](C)CO)C[C@H](C)[C@@H](CN(C)Cc1ccccc1)O2	inactive
COc1ccc(NC(=O)Nc2ccc3c(c2)C(=O)N([C@H](C)CO)C[C@@H](C)[C@@H](CN(C)S(=O)(=O)c2ccccc2)OCCCC[C@H](C)O3)cc1	inactive
CN1C(=O)c2cc(NS(=O)(=O)c3ccc(F)cc3)ccc2OC[C@@H]2O[C@@H](CC(=O)NCC(F)(F)F)CC[C@H]21	inactive
COc1ccc([Si](C)(C)[C@@H]2[C@@H](CC(=O)N3Cc4ccccc4C[C@H]3CO)O[C@]3(C(=O)N(Cc4ccc(I)cc4)c4ccccc43)[C@H]2C)cc1	inactive
C[C@H](CO)N1C[C@H](C)[C@H](CN(C)S(=O)(=O)c2ccc(Cl)cc2)Oc2ccc(NS(=O)(=O)c3cn(C)cn3)cc2C1=O	inactive
C[C@@H]1CCCCO[C@H](CN(C)S(=O)(=O)c2ccc(F)cc2)[C@H](C)CN([C@H](C)CO)C(=O)c2cc(NC(=O)Nc3cccc4ccccc34)ccc2O1	inactive
O=c1[nH]ncc2ccccc12	inactive
NC(CO)C(=O)O (centres undefined)	active
O=c1nc(C(F)(F)F)[nH]c2nc[nH]c12	inactive
C[C@@H]1CN([C@@H](C)CO)C(=O)c2cc(NC(=O)Nc3ccc(C(F)(F)F)cc3)ccc2O[C@@H]1CN(C)Cc1ccc(-c2ccccc2)cc1	active
CCOC(=O)CC(=O)c1ccn(C)n1	inactive
COc1ccc(-n2nc(CCC(=O)N(C)O)cc2-c2ccc(Cl)cc2)cc1	active
CCOC(=O)[C@H]1C/C=C/C[C@H](C(=O)OCC)C(=O)O[C@H]2[C@@H](OC)O[C@H](CO)[C@@H](OC(=O)c3c(OC)cccc3OC)[C@@H]2OC1=O	inactive
C[C@H]1CC/C=C\[C@H]2O[C@@]34C=CCN(c5ccc(Cl)cc5)C(=O)[C@H]3N(CCO)C(=O)[C@]4(C)[C@@H]2C(=O)O1	inactive
CCCNC(=O)Cn1c(=O)n(C)c2ccccc21	inactive
C=CC[C@H](CC(=O)N(CCO)Cc1ccccc1)C(=O)N[C@H](COC(=O)[C@H](CC=C)CC(=O)OC(C)(C)C)Cc1c[nH]c2ccccc12	inactive

SMILES	cytotoxicity call
C[C@@H]1CN([C@H](C)CO)C(=O)c2cc(NC(=O)NC3CCCCC3)ccc2O[C@@H]1CN(C)C(=O)Nc1cccc2ccccc12	inactive
Cc1ccc(S(=O)(=O)N(C)C[C@@H]2OCCCC[C@@H](C)Oc3ccc(NC(=O)NC4CCCCC4)cc3C(=O)N([C@@H](C)CO)C[C@H]2C)cc1	inactive
C[C@H]1CCCCO[C@H](CN(C)C(=O)C2CCCCC2)[C@@H](C)CN([C@@H](C)CO)C(=O)c2cc(NC(=O)Nc3ccccc3)ccc2O1	inactive
Cc1noc(C)c1NC(=O)N(C)C[C@@H]1Oc2ccc(NC(=O)Nc3ccc(C(F)(F)F)cc3)cc2CC(=O)N([C@@H](C)CO)C[C@@H]1C	inactive
Cc1noc(C)c1S(=O)(=O)N(C)C[C@@H]1OCCCC[C@H](C)Oc2ccc(NC(=O)Nc3ccc(C(F)(F)F)cc3)cc2C(=O)N([C@H](C)CO)C[C@@H]1C	active
C[C@H]1CCCCO[C@H](CN(C)S(=O)(=O)c2cccs2)[C@@H](C)CN([C@@H](C)CO)C(=O)c2cc(NC(=O)Nc3ccc(F)cc3)ccc2O1	inactive
O=C(C[C@H]1C[C@@H]2c3cc(NC(=O)Cc4ccncc4)ccc3O[C@@H]2[C@@H](CO)O1)NCc1ccc2c(c1)OCO2	inactive
NCC[C@@H]1CC[C@H](NC(=O)C2CC2)[C@@H](CO)O1	inactive
COc1ccc2c3c(n(c2c1)C)[C@@H](CO)N(C[C@]13CCN(CC1)C(=O)Nc1cccc(c1)F)S(=O)(=O)C	inactive
C[C@@H]1CCCCO[C@H](CN(C)S(=O)(=O)c2ccc(Cl)cc2)[C@@H](C)CN([C@@H](C)CO)C(=O)c2cc(NS(=O)(=O)c3ccc(Cl)cc3)ccc2O1	inactive
C=CCOC(=O)[C@@H]1[C@H]2C(=O)O[C@H](c3ccccc3)[C@H](c3ccccc3)N2[C@H](c2ccc(OCCOC(=O)[C@H]3C[C@H]4C(=O)N[C@@H](CC(C)C)C(=O)N4[C@H]3c3ccc(O)cc3)cc2)[C@@]12C(=O)Nc1ccc(I)cc12	inactive
CN(C)CCOC(=O)COc1ccc(Cl)cc1.Cl	inactive
C[C@@H]1CN([C@H](C)CO)C(=O)c2cc(NC(=O)Nc3ccc4c(c3)OCO4)ccc2O[C@@H](C)CCCCO[C@@H]1CN(C)S(=O)(=O)c1ccc(Cl)cc1	inactive
C[C@@H]1CN([C@@H](C)CO)C(=O)c2cccc(NC(=O)c3nc4ccccc4s3)c2O[C@H]1CN(C)C(=O)Nc1ccc(C(F)(F)F)cc1	active
C[C@@H]1CCCCO[C@@H](CN(C)S(=O)(=O)c2ccc(Cl)cc2)[C@H](C)CN([C@H](C)CO)C(=O)c2cc(NC(=O)CCC(F)(F)F)ccc2O1	active
C[C@H]1CN([C@@H](C)CO)C(=O)Cc2cc(NC(=O)Cn3cnnn3)ccc2O[C@@H]1CN(C)S(=O)(=O)c1ccc(F)cc1	inactive
Cc1noc(C)c1S(=O)(=O)Nc1cccc2c1O[C@H](CN(C)C(=O)Nc1ccc3c(c1)OCO3)[C@H](C)CN([C@@H](C)CO)C2=O	inactive
C[C@H]1CN([C@@H](C)CO)C(=O)c2cccc(NC(=O)Nc3ccc(C(F)(F)F)cc3)c2O[C@H]1CN(C)S(C)(=O)=O	inactive
COc1ccc(S(=O)(=O)N(C)C[C@H]2Oc3ccc(NS(=O)(=O)c4ccc(C)cc4)cc3C(=O)N([C@H](C)CO)C[C@H]2C)cc1	inactive
COCC#Cc1ccc2c(c1)O[C@@H](CN(C)C(=O)c1ccccc1F)[C@H](C)CN([C@@H](C)CO)S2(=O)=O	inactive
C[C@H]1CN([C@@H](C)CO)C(=O)c2cc(C#CCN(C)C)cnc2O[C@H]1CN(C)S(=O)(=O)c1cn(C)cn1	inactive
CC(C)NC(=O)N(C)C[C@@H]1Oc2c(NC(=O)C3CCCCC3)cccc2C(=O)N([C@H](C)CO)C[C@@H]1C	inactive
